# PubChem BioAssay (Tox21)
# Values without a mark were called inactive. Results filed as inconclusive are left out. Entries that show only a call come without a potency. The source made the active and inactive calls. Calls follow the shape of the full dose curve.
# Biological target: Acetylcholinesterase (Homo sapiens) (UniProt P22303)
# Test: Acetylcholinesterase (AChE) small molecule antagonists: colormetric cell-based qHTS assay (AID 1347395); also: nearly all actives have a fitted effect of over 30% in size
# Settings: SH-SY5Y cells AChE activity, colorimetric (Ellman); series mostly up to 115 µM
# In short: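 Homogeneous whole-cell format. SH-SY5Y cells seeded overnight, dosed with compound (30 min, 37 C, 5% CO2), then given DTNB/acetylthiocholine cocktail for 90 min at 37 C; colorimetric signal.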
# Sequence of Acetylcholinesterase (Homo sapiens) (P22303 whole entry, looked up): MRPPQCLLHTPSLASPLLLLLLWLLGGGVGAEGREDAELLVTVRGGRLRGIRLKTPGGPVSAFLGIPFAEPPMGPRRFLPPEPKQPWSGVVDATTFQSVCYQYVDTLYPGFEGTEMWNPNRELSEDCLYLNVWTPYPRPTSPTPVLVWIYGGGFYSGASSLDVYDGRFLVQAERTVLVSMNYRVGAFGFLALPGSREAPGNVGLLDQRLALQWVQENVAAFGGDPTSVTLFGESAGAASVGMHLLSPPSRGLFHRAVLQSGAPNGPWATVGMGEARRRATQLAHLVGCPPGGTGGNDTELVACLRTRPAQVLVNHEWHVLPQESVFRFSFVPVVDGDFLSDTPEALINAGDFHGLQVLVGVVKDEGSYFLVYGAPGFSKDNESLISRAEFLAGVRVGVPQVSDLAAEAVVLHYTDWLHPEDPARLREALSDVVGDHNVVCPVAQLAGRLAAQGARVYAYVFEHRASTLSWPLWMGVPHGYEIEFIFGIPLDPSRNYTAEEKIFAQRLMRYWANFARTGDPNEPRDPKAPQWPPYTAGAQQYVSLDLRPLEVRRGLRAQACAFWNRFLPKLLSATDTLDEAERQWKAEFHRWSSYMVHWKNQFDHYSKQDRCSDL
Structure (SMILES),Potency,"activity, negative = inhibition"
CCCCOCCOC(=O)c1ccccc1C(=O)OCCOCCCC,inactive,–
CC(=O)c1ccc2ccc3ccccc3c2c1,inactive,–
CCCCCCCCCCO,inactive,–
CCOc1nc2cccc(C(=O)O)c2n1Cc1ccc(-c2ccccc2-c2nn[nH]n2)cc1,inactive,–
CCCCC(C)C(=O)O (stereo not given),inactive,–
Cc1cc(CCC(=O)OCCOCCOCCOC(=O)CCc2cc(C)c(O)c(C(C)(C)C)c2)cc(C(C)(C)C)c1O,inactive,–
C1CCCNCC1,inactive,–
F[B-](F)(F)F,inactive,–
OCCN(CCO)CCN(CCO)CCO,inactive,–
Cc1ccc2c(ccc3ccccc32)c1,inactive,–
CCCCCCCCCCCCS,inactive,–
CCCCOC(=O)c1ccc(N)cc1,inactive,–
N[C@@H](Cc1c[nH]c2ccccc12)C(=O)O,inactive,–
CCCCCCCO,inactive,–
COc1ccc(OC)c(NC(=O)CC(C)=O)c1,inactive,–
C=CC(=O)OCCOC(=O)CCC(=O)O,inactive,–
O=C(O)CCSSCCC(=O)O,inactive,–
OCC1(CO)COCOC1,inactive,–
O=C(O)CNC(=O)c1ccccc1,inactive,–
CCN(Cc1cccnc1)C(=O)c1cccc(Cl)c1[C@]1(C)C(=O)N(Cc2ccc(OC)cc2OC)c2ccc(Cl)cc21,inactive,–

Structure (SMILES),Potency,"activity, negative = inhibition"
CC(=O)Nc1ccc(/C=N/NC(N)=S)cc1,inactive,–
CCOB(OCC)OCC,inactive,–
CCOc1cc(OCC)c(C(C)=O)cc1OCC,inactive,–
COCCOCCOCCOC,inactive,–
CCCCCCCCO,inactive,–
Cc1cc(C(C)(C)C)c(O)c(C)c1CC1=NCCN1,inactive,–
Nc1cc(S(=O)(=O)O)ccc1O,inactive,–
COc1cc(C(=O)N2CCCCCCC2)cc(OC)c1OC,inactive,–
CC(=O)c1ccccc1O,inactive,–
CC(=O)OCCCc1ccccc1,inactive,–
Nc1cc(=O)[nH]c(N)n1,inactive,–
O=C(O)C[C@H](O)C[C@H](O)/C=C/c1c(C2CC2)nc2ccccc2c1-c1ccc(F)cc1,–,-0.67% [at 23.6 µM]
CCCCOCCO,inactive,–
CCCCc1nc(Cl)c(CO)n1Cc1ccc(-c2ccccc2-c2nn[nH]n2)cc1,inactive,–
COc1ccc2cc1Oc1cc3c(cc1OC)CC[N+](C)(C)[C@H]3Cc1ccc(cc1)Oc1c(OC)c(OC)cc3c1[C@@H](C2)[N+](C)(C)CC3,inactive,–
c1ccc2ccccc2c1,inactive,–
CCOCCOCCO,inactive,–
CCC(=O)/C=C/C1C(C)=CCCC1(C)C (stereo not given),inactive,–
CNS(=O)(=O)CCc1ccc2[nH]cc(C3CCN(C)CC3)c2c1,inactive,–
CCn1cc(C(=O)O)c(=O)c2cc(F)c(N3CCNCC3)cc21,inactive,–

# Biological target: Acetylcholinesterase (Homo sapiens) (UniProt P22303)
# Test: Acetylcholinesterase (AChE) small molecule antagonists: enzyme-based qHTS assay (AID 1347397); also: nearly all actives have a fitted effect of over 55% in size
# Settings: Potency: AChE enzyme activity inhibition; outcome: AChE enzyme activity inhibition; series mostly up to 115 µM
# In short: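 Enzyme inhibition was scored from DTNB-detected thiocholine formed by recombinant human AChE acting on acetylthiocholine. The 30 min compound preincubation and 10 min substrate reaction were both run at room temperature, with DMSO as vehicle control.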
Structure (SMILES),Potency,"activity change, negative = inhibition"
CCCCOCCOC(=O)c1ccccc1C(=O)OCCOCCCC,inactive,–
CC(=O)c1ccc2ccc3ccccc3c2c1,inactive,–
CCCCCCCCCCO,inactive,–
CCOc1nc2cccc(C(=O)O)c2n1Cc1ccc(-c2ccccc2-c2nn[nH]n2)cc1,inactive,–
CCCCC(C)C(=O)O (stereo not given),inactive,–
Cc1cc(CCC(=O)OCCOCCOCCOC(=O)CCc2cc(C)c(O)c(C(C)(C)C)c2)cc(C(C)(C)C)c1O,inactive,–
C1CCCNCC1,inactive,–
F[B-](F)(F)F,inactive,–
OCCN(CCO)CCN(CCO)CCO,inactive,–
Cc1ccc2c(ccc3ccccc32)c1,inactive,–
CCCCCCCCCCCCS,inactive,–
CCCCOC(=O)c1ccc(N)cc1,inactive,–
N[C@@H](Cc1c[nH]c2ccccc12)C(=O)O,inactive,–
CCCCCCCO,inactive,–
COc1ccc(OC)c(NC(=O)CC(C)=O)c1,inactive,–
C=CC(=O)OCCOC(=O)CCC(=O)O,inactive,–
O=C(O)CCSSCCC(=O)O,inactive,–
OCC1(CO)COCOC1,inactive,–
O=C(O)CNC(=O)c1ccccc1,inactive,–
CCN(Cc1cccnc1)C(=O)c1cccc(Cl)c1[C@]1(C)C(=O)N(Cc2ccc(OC)cc2OC)c2ccc(Cl)cc21,inactive,–

Structure (SMILES),Potency,"activity change, negative = inhibition"
CC(=O)Nc1ccc(/C=N/NC(N)=S)cc1,inactive,–
CCOB(OCC)OCC,inactive,–
CCOc1cc(OCC)c(C(C)=O)cc1OCC,inactive,–
COCCOCCOCCOC,inactive,–
CCCCCCCCO,inactive,–
Cc1cc(C(C)(C)C)c(O)c(C)c1CC1=NCCN1,inactive,–
Nc1cc(S(=O)(=O)O)ccc1O,inactive,–
COc1cc(C(=O)N2CCCCCCC2)cc(OC)c1OC,inactive,–
CC(=O)c1ccccc1O,inactive,–
CC(=O)OCCCc1ccccc1,inactive,–
Nc1cc(=O)[nH]c(N)n1,inactive,–
O=C(O)C[C@H](O)C[C@H](O)/C=C/c1c(C2CC2)nc2ccccc2c1-c1ccc(F)cc1,–,-2.86% [at 23.6 µM]
CCCCOCCO,inactive,–
CCCCc1nc(Cl)c(CO)n1Cc1ccc(-c2ccccc2-c2nn[nH]n2)cc1,inactive,–
COc1ccc2cc1Oc1cc3c(cc1OC)CC[N+](C)(C)[C@H]3Cc1ccc(cc1)Oc1c(OC)c(OC)cc3c1[C@@H](C2)[N+](C)(C)CC3,inactive,–
c1ccc2ccccc2c1,inactive,–
CCOCCOCCO,inactive,–
CCC(=O)/C=C/C1C(C)=CCCC1(C)C (stereo not given),inactive,–
CNS(=O)(=O)CCc1ccc2[nH]cc(C3CCN(C)CC3)c2c1,inactive,–
CCn1cc(C(=O)O)c(=O)c2cc(F)c(N3CCNCC3)cc21,inactive,–
